From PubChem
LASV entry inh = qHTS for Inhibitors of binding or entry into cells for Lassa Virus | Lassa virus pseudotype entry inhibition, cell reporter | Potency, µM (highest dose often 37.9 µM), inactives show at the top dose activity change, negative = inhibition, hits mostly inhibitors | 300,000 compounds, 1.2% hits | AID 540256, 2011; calls by dose curve; tested in HEK293 cells; also: potency is read from the fitted curve at half-maximal effect; % is scaled to controls: 0 for no effect and ±100 for the full control effect; nearly all actives have a fitted effect of over 50% in size
Pf growth 96h = Primary qHTS for delayed death inhibitors of the malarial parasite plastid, 96 hour incubation; P. falciparum luciferase reporter growth, 96 h; Potency, µM (series often up to 28.7 µM), inactives show at the top dose activity change, negative = inhibition, actives largely listed as inhibitors; 320,000 compounds, 6.9% hits; AID 504834, 2011; also: potency is read from the fitted curve at half-maximal effect; % is scaled to controls: 0 for no effect and ±100 for the full control effect
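96 h incubation, 37 C, 5% CO2, of luciferase-reporter P. falciparum-infected RBCs (2% hematocrit, 0.05% parasitemia final) with test compounds; endpoint luminescence.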
Pf growth 48h = Primary qHTS for delayed death inhibitors of the malarial parasite plastid, 48 hour incubation | P. falciparum luciferase growth in erythrocytes, 48 h | Potency, µM (series often up to 28.7 µM), inactives show at the top dose activity change, negative = inhibition, usual class: inhibitors | 310,000 compounds, 5.9% hits; also: potency is read from the fitted curve at half-maximal effect; % is scaled to controls: 0 for no effect and ±100 for the full control effect
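Growth was read as firefly luciferase luminescence after a 48 h, 37 C, 5% CO2 exposure of compounds to reporter-bearing P. falciparum cultures (0.1% parasitemia, 2% hematocrit final) in Albumax-supplemented RPMI 1640.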
Shiga inhibitor = A qHTS for Small Molecule Inhibitors of Shiga Toxin. Vero cells, Shiga toxin protein synthesis inhibition reporter. AID 2315, 2010. 290,000 compounds, 9.2% hits. inhibition, % at 38.7 µM; in the data active = inhibition mostly above about 28%, no sharp cut-off; inactive = mostly below about 43%; also: 0% is about no effect
Marburg entry inh = qHTS for inhibitors of binding or entry into cells for Marburg Virus | Marburg virus pseudotyped entry inhibition, cell reporter | Potency, µM (highest dose often 37.8 µM), for inactives: top-dose activity change, negative = inhibition, actives largely listed as inhibitors | 300,000 compounds, 1.8% hits; calls by dose curve; tested in HEK293 cells; also: potency is read from the fitted curve at half-maximal effect; % is scaled to controls: 0 for no effect and ±100 for the full control effect
Cycloheximide cs = Cycloheximide Counterscreen for Small Molecule Inhibitors of Shiga Toxin; cell reporter, cycloheximide protein synthesis inhibition counterscreen; max response, %; 300,000 compounds, 12% hits; in the data active = max response mostly above about 13%, no sharp cut-off; inactive = mostly below about 14%; also: read at 38.3 µM for the half of the compounds with a filed dose; 0% is about no effect
* marks the source's active call; other numbers are inactive results; ? = inconclusive; / = no result shown; [ ] = another dose, or the depositor's remark. Rows were chosen to be rich in hits. Some 19% of all compounds tested hit in one or more screens of this group. Unless noted, calls follow the shape of the dose curve; as a rule, active = well fitted inhibition curve with a large enough effect; inconclusive = small, poorly fitted or top-dose-only effect, or another doubt; inactive = no such curve, though single readings can be large or run the other way.

SMILES	LASV entry inh	Pf growth 96h	Pf growth 48h	Shiga inhibitor	Marburg entry inh	Cycloheximide cs
Cc1ccc(NC(=O)CSc2nc3sc(C)cc3c(=O)n2C)cc1	?	9.3µM*	?	-14	38%[46.1 µM]	-3
c1ccc(Cn2nnc3c(N4CCCC4)ncnc32)cc1	3%	37%	-16%	-13	?	-3
CN(C(=O)COC(=O)c1cc2ccccc2cc1O)c1c(N)n(Cc2ccccc2)c(=O)[nH]c1=O	-22%	20%	2%	/	10%[46.1 µM]	/
CC(/C=C/c1ccc(N(C)C)cc1)=N\N=C(/N)SC1CC(=O)N(c2ccc(C(=O)O)cc2)C1=O (stereo not given)	-7%	12%	-23%	70*	?	45*
Cc1ccc(N2CC(C(=O)Nc3ccc4c(c3)OCO4)CC2=O)cc1 (stereo not given)	0%	10%	-3%	-5	5%	3
O=C(NC(=S)Nc1cccc([N+](=O)[O-])c1)c1ccccc1	/	62%	82%	78*	/	36*
C/C(=N\N=c1/sc2ccccc2n1C)c1ccc(N2CCOCC2)cc1	-3%	43%	31%	81	4%[46.1 µM]	22*
COc1ccccc1CN1CCNC(=O)C1CC(=O)NCCC1=CCCCC1 (stereo not given)	/	?	?	-5	/	-1
O=C(CCCSc1nnc(SCCCC(=O)c2ccc(F)cc2)s1)c1ccc(F)cc1	?	?	?	-19	?	5
O=C(COc1ccc(Cl)cc1)c1ccc(O)cc1O	?	110%	20%	69*	-1%[46.1 µM]	25*
O=C(Nc1ccc(S(=O)(=O)N2CCOCC2)cc1)c1ccc(S(=O)(=O)N2CCOCC2)cc1	28%[46.1 µM]	12µM*	-4%	5	4%[46.1 µM]	16
CCN1CCN(C(=O)c2ccc3c(Cl)c4c(nc3c2)CCCC4)CC1	?	-29%	?	-17	?	8
COc1ccc(CCNC(=O)c2c(C)nn(-c3ccccc3)c2Cl)cc1OC	?	-20%	-10%	-6	-6%[46.1 µM]	0
NC(=O)c1c(/N=C/c2cccs2)sc2c1CCCC2	/	55%	53%	21	/	10*
Fc1ccc(-c2nc(-c3cccs3)[nH]c2-c2ccc(F)cc2)cc1	?	?	?	9	?	-2
CC(/C=C/c1ccco1)=N\NC(=O)c1cc(Cl)ccc1O	-2%[46.1 µM]	3%	-18%	91*	5%[46.1 µM]	27*
CC(C)[C@H](NC(=O)c1ccco1)C(=O)NC12CC3CC(CC(C3)C1)C2	/	0%	-2%	-10	/	-3
Cc1ccc2nc(SCC(=O)c3ccc4c(c3)OCO4)[nH]c2c1	-28%	?	?	-12	2%	-3
CCOC(=O)N1CCN(C(=O)CSCC(=O)Nc2nc(-c3ccc(Cl)s3)cs2)CC1	-29%	?	?	-15	-13%	14*
CC(=O)Nc1ccc(Nc2nc(-c3cc4ccccc4oc3=O)cs2)cc1	-14%	-24%	115%	69*	-32%	47*
CN(C)c1nc(=NCc2ccco2)ss1	/	2.6µM*	?	38	/	17
O=C(CNC(=O)c1ccc(S(=O)(=O)N2CCCC2)cc1)N/N=C/c1ccccc1Cl	-5%	-17%	?	1	20%	-2
CC(C)N(C(=O)CSc1nnc(NC(=O)C2CCC2)s1)C(C)C	-17%	?	6.6µM*	-11	?	5
COc1ccc(C(=O)OCC(=O)N2CCCCC2)cc1[N+](=O)[O-]	4%[46.1 µM]	21%	8%	20	10%[46.1 µM]	11
COc1ccc(Cc2noc(CN3CCN(Cc4cccc(Cl)c4)CC3)n2)cc1OC	?	8.3µM*	?	12	?	11
SMILES	LASV entry inh	Pf growth 96h	Pf growth 48h	Shiga inhibitor	Marburg entry inh	Cycloheximide cs
CC1CC(C)(C)CC2(C1)NC(=O)N(CC(=O)N1CCN(S(=O)(=O)c3cccc(F)c3)CC1)C2=O (stereo not given)	9%[46.1 µM]	/	/	/	26%[46.1 µM]	/
Cc1cccc(C(=O)N[C@H](C(=O)Nc2nnc(C3CC3)s2)C(C)C)c1	8%	-18%	-16%	-14	20%	4
CCN1CCCC1CN=Cc1c(O)n(-c2ccccc2)c(=O)c2ccccc12 (stereo not given)	-1%	5%[5.75 µM]	3.7µM*	11	-1%	-1
Cn1c(O)c(/C=N/NC(=O)c2ccncc2)c(=O)[nH]c1=S	/	-13%	12%	5	/	7
CC1(C)N=C(SCC(=O)Nc2ccccc2)C(c2ccc(Cl)cc2)=N1	?	?	-20%	-22	?	6
S=C(NCc1ccncc1)Nc1ccc(Cl)cc1	-3%	-8%	-15%	1	3%	-3
COc1cc(OC)cc(C(=O)Nc2ccc3c(c2)n(C)c(=O)c(=O)n3C)c1	16%[46.1 µM]	/	/	/	/	/
CCN(CCCNC(=O)Cn1cc2c(n1)CCCC2)c1cccc(C)c1	/	13µM*	-13%	1	/	-1
O=C(Nc1cc(S(=O)(=O)N2CCOCC2)ccc1O)c1ccc(NS(=O)(=O)c2ccc(Cl)s2)cc1	3%	-3%	32%	-9	3%	1
Cc1c(Cl)cccc1-n1cnc(=O)c2ccccc21	-9%	/	/	/	-7%	/
CCN(CC)c1ccc(C=Nc2cccnc2Cl)c(O)c1	/	21%	26%	-6	/	2
COc1ccc(NC(=S)Nc2ccccn2)c(OC)c1	?	76%	71%	120*	0%	35*
COc1ccc(CCN(C)C(=O)C2CCN(C(=O)Nc3ccccc3)CC2)cc1OC	20%	3%	9%	/	14%[46.1 µM]	/
Cc1ccc2c(c1)c1c3n2CCN(C(=O)CCl)C3CCC1 (stereo not given)	?	?	?	24	?	9.8*
Cc1ccc(NC(=O)c2c(C)oc3ccc(O)c(CN4CCN(Cc5ccccc5)CC4)c23)cc1	?	/	/	/	10µM*	/
Cc1ccc(NC(=O)COC(=O)c2ccccc2-c2nc3ccccc3s2)c(C)c1	-12%	-11%	-9%	-13	25%	-3
O=C(O)c1ccc(SCc2ccccc2)nc1	-18%	/	/	/	?	/
CCC(=Nc1ccc(OC)cc1OC)c1c(O)n(C2CCCCC2)c(=O)[nH]c1=O	?	?	7.4µM*	-12	?	-4
COc1ccc(C(=O)NNC(=O)Nc2ccc(C)cc2)cc1	4%	50%	15%	16	-4%	-2
Cc1nn(CCCC(=O)O)c(C)c1[N+](=O)[O-]	6%[46.1 µM]	0%	-3%	11	16%[46.1 µM]	-6
